In PubChem BioAssay (Tox21):
Records with an inconclusive call do not appear. Where a call stands in place of a potency, no number is given. Active and inactive are the calls of the source. Calls come from the whole dose curve; as a rule, active = well fitted activation curve with a large enough effect in the signal ratio in the repeat runs (not every such curve was filed as active); inconclusive = weak or mixed curves; inactive = flat fitted curve, though single readings scatter; the % refers to the signal ratio.
Potency is the fitted concentration of half-maximal effect.

Experiment: qHTS assay to identify small molecule agonists of the TGF-beta/Smad signaling pathway (AID 1346859)
Settings: SBE-bla HEK293T, TGF-beta/Smad beta-lactamase reporter, 5 h; series mostly up to 76.8 µM
Text: U.S. Tox21 Program National Center for Advancing Translational Sciences [NCATS] NIH Chemical Genomics Center [NCGC] U.S. Environmental Protection Agency [EPA] National Institutes of Environmental Health Sciences [NIEHS] National Toxicology Program [NTP] U.S. Food and Drug Administration [FDA] Tox21 Assay Overview: Transforming growth factor beta (TGF-beta) superfamily consists of a large number of structurally related dimeric proteins that act as hormones or local mediators in regulating a wide range of biological functions. This superfamily includes TGF-betas themselves, the bone morphogenetic proteins (BMPs) and the activins. These ligands induce oligomerization of serine/threonine receptor kinases and phosphorylate the cytoplasmic signaling molecules of Smad protein family. CellSensor SBE-bla HEK 293T cell line (Life Technologies, Carlsbad, CA), responsive to TGF-beta was used to screen Tox21 10K compound library for identification of agonists/antagonists of the Smad signaling pathway. This cell line contains a beta-lactamase reporter gene under control of the Smad binding element (SBE) stably integrated into HEK 293T cells.
Tox21 Assay Protocol Summary: SBE-bla HEK 293T cells were dispensed at 4,000/well in 6 uL of assay medium into black wall/clear-bottom 1536-well plates using a Multidrop Combi (ThermoFisher Scientific, Waltham, MA) dispenser. After the assay plates were incubated at 37 C and 5% CO2 for an overnight, 23 nL of compounds dissolved in DMSO, positive controls or DMSO only was transferred to the assay plate by a Pintool station (Kalypsys, San Diego, CA). The assay plates were incubated at 37 C and 5% CO2 for 5 hr. One uL of LiveBLAzer B/G FRET substrate (Life Technologies) was added using a Flying Reagent Dispenser (Aurora Discovery, San Diego, CA) and the plates were incubated at room temperature for 2 hr. Fluorescence intensity (405 nm excitation, 460 nm and 530 nm emissions) was measured using an Envision plate reader (PerkinElmer, Shelton, CT).
For `c1ccsc1`, the Potency was “inactive”. For `CC(C)(C)CC(C)(C)c1ccc(Nc2ccc(C(C)(C)CC(C)(C)C)cc2)cc1`, the activation was 1.28% [at 6.97 µM] (inactive). For `O=C(O)c1ccc2cc(C(=O)O)ccc2c1`, the Potency was “inactive”. With `CCCCCCCCCCOC(=O)c1ccccc1C(=O)OCCCCCCCC` the Potency was “inactive”. In the case of `CC[C@H](C)COC(=O)/C=C/c1ccc(N=Cc2ccc(OC)cc2)cc1`, the Potency is reported as “inactive”. In the case of `CCOc1ccc2ccccc2c1C(=O)N[C@@H]1C(=O)N2[C@@H]1SC(C)(C)[C@@H]2C(=O)O`, the Potency is reported as “inactive”. In the case of `CCC(CC)C(C)CCOC(C)=O` (stereo not given), the Potency is reported as “inactive”. In the case of `O=C(O)[C@H](O)[C@@H](O)[C@H](O[C@@H]1O[C@H](CO)[C@H](O)[C@H](O)[C@H]1O)[C@H](O)CO`, the Potency is reported as “inactive”. With `CN1CCN2c3ccccc3Cc3ccccc3C2C1` (stereo not given) the Potency was “inactive”. For `CCCCCCCCCCC[C@@H](C[C@@H]1OC(=O)[C@H]1CCCCCC)OC(=O)[C@H](CC(C)C)NC=O`, the Potency was “inactive”. For `COCCOc1cc2cc(C(=O)NC3CCN(C(C)C)CC3)n(CC(=O)Nc3ccc(Cl)cn3)c2cn1`, the Potency was “inactive”. In the case of `Cc1ccc(N/N=c2\c(=O)cc/c(=N\Nc3ccc(S(=O)(=O)O)cc3)c2=O)c(C)c1`, the Potency is reported as “inactive”. With `O=C(/C=C/c1ccc(O)c(O)c1)O[C@@H](C(=O)O)[C@@H](OC(=O)/C=C/c1ccc(O)c(O)c1)C(=O)O` the Potency was “inactive”. For `NC(=O)c1cccc([N+](=O)[O-])c1`, the Potency was “inactive”. In the case of `OCCN1CCN(CCCN2c3ccccc3Sc3ccc(C(F)(F)F)cc32)CC1`, the Potency is reported as “inactive”. In the case of `CCO[Si](OCC)(OCC)OCC`, the Potency is reported as “inactive”. With `O=S(=O)(O)c1ccc(Nc2nc(Nc3ccc(/C=C/c4ccc(Nc5nc(Nc6ccc(S(=O)(=O)O)cc6)nc(N(CCO)CCO)n5)cc4S(=O)(=O)O)c(S(=O)(=O)O)c3)nc(N(CCO)CCO)n2)cc1` the Potency was 33.1 µM (active). For `OC[C@@H](O)[C@@H](O)CO`, the Potency was “inactive”. In the case of `COc1cc2nc(N3CCN(C(=O)c4ccco4)CC3)nc(N)c2cc1OC`, the activation is reported as -4.52% [at 15.8 µM] (inactive). With `Cc1cc(C(C)(C)C)cc(C)c1CC1=NCCN1` the Potency was “inactive”. In the case of `CCN1C(=O)c2ccccc2C1Nc1ccc(OCCN2CCCCC2)cc1` (stereo not given), the Potency is reported as “inactive”. For `CN1CCN(Cc2cc(-c3ccc4[nH]c(=O)oc4c3)co2)[C@@H](c2ccc(F)cc2)C1`, the Potency was “inactive”. In the case of `O=C1OC2(c3ccc(O)cc3Oc3cc(O)ccc32)c2ccc(N=C=S)cc21`, the Potency is reported as “inactive”. In the case of `CCC(C)n1ncn(-c2ccc(N3CCN(c4ccc(OC[C@H]5CO[C@](Cn6cncn6)(c6ccc(Cl)cc6Cl)O5)cc4)CC3)cc2)c1=O` (stereo not given in full), the Potency is reported as “inactive”. With `O=c1[nH]c(=O)n([C@H]2C[C@H](O)[C@@H](CO)O2)cc1F` the Potency was “inactive”. For `CNc1ccc([N+](=O)[O-])cc1`, the Potency was “inactive”. With `Nc1ccc(NCCO)c([N+](=O)[O-])c1` the Potency was “inactive”. In the case of `COC(=O)c1ccccc1OC`, the Potency is reported as “inactive”. For `O=C(O)CCN(C1(C(=O)NO)CCCC1)S(=O)(=O)c1ccc(Oc2ccc(F)cc2)cc1`, the Potency was “inactive”. With `CCOC(=O)NNc1ccc(N(CC)CC(C)O)nn1` (stereo not given) the Potency was “inactive”. With `COC(C)=O` the Potency was “inactive”. With `CCc1oc2ccccc2c1C(=O)c1cc(I)c(O)c(I)c1` the Potency was “inactive”. With `c1cnccn1` the Potency was “inactive”. In the case of `CC1(C)CC(O)CC(C)(C)N1`, the Potency is reported as “inactive”. In the case of `CN(C)[C@@H](CCOc1cccc2ccccc12)c1ccccc1`, the Potency is reported as “inactive”. For `C[C@@H](O)[C@H](N)C(=O)O`, the activation was 0.576% [at 15.8 µM] (inactive). In the case of `Nc1nc2c(ncn2COCCO)c(=O)[nH]1`, the Potency is reported as “inactive”. In the case of `CC[N+](CC)(CC)CCOC(=O)C(C1CCCC1)C1CCCC1`, the Potency is reported as “inactive”. For `CN(C)Cc1cc(C(C)(C)C)c(O)c(C(C)(C)C)c1`, the Potency was “inactive”. With `CCCCOC(=O)CO` the Potency was “inactive”.
